# Data: PubChem BioAssay (Tox21)
# Results filed as inconclusive are left out. Entries that show only a call come without a potency. Activity calls are given as the source filed them. Calls come from the whole dose curve; as a rule, active = well fitted activation curve with a large enough effect in the repeat runs; inconclusive = weak or mixed curves; inactive = no such curve, though single readings can be large or run the other way.
# Test: qHTS assay to identify small molecule agonists of the estrogen related receptor signaling pathway with the pleiotropic PPARgamma coactivator (PGC) (AID 1224823)
# Conditions: ERR/PGC reporter cell line, luciferase agonist mode; series mostly up to 46.1 µM
# From the text: National Center for Advancing Translational Sciences [NCATS]
# NIH Chemical Genomics Center [NCGC]
# U.S. Environmental Protection Agency [EPA]
# National Institutes of Environmental Health Sciences [NIEHS]
# National Toxicology Program [NTP]
# Estrogen related receptors (ERRs), the first orphan nuclear receptors discovered, play an important role in the control of cellular energy metabolism. ERRs are required for high-energy production in response to the environmental challenges. The pleiotropic PPARgamma coactivator (PGC) is a major partner of ERR and a key regulator in energy homeostasis. Together they have been implicated in the etiology of metabolic disorders such as Type 2 diabetes and metabolic syndrome. ERR-alpha was also identified as an adverse marker for breast cancer progression; ERR-alpha-positive tumors have a poor prognosis. To screen and to identify environmental compounds that perturb the PGC/ERR signaling pathways could provide valuable information for potential therapeutic or preventive measures in the treatment of metabolic disease. For identifying PGC/ERR agonists, PGC/ERR cell line (provided by NTP) has been used to screen LOPAC library.
# The PGC/ERR cells were dispensed at 2,000 cells/5 ul/well in 1536-well white plates using a Multidrop dispenser. After the assay plates were incubated at a 37 C/5% CO2 incubator for 6 hours, 23 nL of compounds dissolved in DMSO, positive and negative controls or DMSO only was transferred to the assay plate by a pin tool. The plates were incubated at 37 C for 18 hours. 4 ul/well of One-Glo reagent was added into the assay plates using a Flying Reagent Dispenser. After 30 min incubation at room temperature, the luminescence intensity in the plates was measured using a ViewLux plate reader.
# Potency is the fitted concentration of half-maximal effect.
row,SMILES,Potency
1,c1ccc2c(c1)CCC[C@H]2Nc1nc2ccccc2[nH]1,inactive
2,O=C(O)CNC(=O)C(CS)Cc1ccccc1 (stereo not given),inactive
3,Fc1ccc(C(OCCCc2cnc[nH]2)c2ccc(F)cc2)cc1,inactive
4,Nc1nc(Cl)nc2c1ncn2[C@@H]1O[C@H](CO)C(O)[C@H]1O (stereo not given in full),1.23 µM (active)
5,Cc1nc2n(c(=O)c1CCN1CCC(c3noc4cc(F)ccc34)CC1)CCCC2O (stereo not given),inactive
6,CC(C)(C)[C@]1(O)CCN2C[C@H]3c4ccccc4CCc4cccc(c43)[C@@H]2C1,inactive
7,N[C@@H](CS(=O)O)C(=O)O,inactive
8,CC(C)[C@H](NC(=O)OCc1ccccc1)C(=O)N[C@H](C=O)Cc1ccccc1,inactive
9,[N-]=[N+]=Nc1ccc(C(=O)CSC[C@H](NC(=O)CC[C@H](N)C(=O)O)C(=O)NCC(=O)O)cc1,inactive
10,N#Cc1cc([N+](=O)[O-])c2sc(C(N)=O)[n+]([O-])c2c1,inactive
11,CCCc1c(-c2ccc(O)cc2)nn(-c2ccc(O)cc2)c1-c1ccc(O)cc1,inactive
12,O=C(NOCC1CC1)c1cc(Br)c(F)c(F)c1Nc1ccc(I)cc1Cl,inactive
13,NC(N)=N[C@@H](CCC(=O)O)C(=O)O,inactive
14,[Li+],inactive
15,CCCCCCN(CCCCCC)C(=O)Cc1c(-c2ccc(F)cc2)[nH]c2ccccc12,inactive
16,NC(N)=NCCCCN=C(N)N,inactive
17,Cc1ccc2c(c1)C(N1CCN(C)CC1)=Nc1cccnc1N2,inactive
18,COc1cccc2c1[C@@H]1CN(CCCCn3c(=O)[nH]c4c(sc5ncc(-c6ccccc6)nc54)c3=O)C[C@@H]1CO2,inactive
19,Cc1cn([C@H]2CC(N=[N+]=[N-])[C@@H](CO)O2)c(=O)[nH]c1=O (stereo not given in full),inactive
20,Clc1ccc2c(c1)N=C(N1CCNCC1)c1ccccc1N2,inactive

row,SMILES,Potency
1,O=C(O)C1CCCNC1 (stereo not given),inactive
2,CN1[C@@H](CC(=O)c2ccccc2)CCC[C@H]1C[C@H](O)c1ccccc1,inactive
3,CCCCCCC/C=C\CCCCCCCCC(=O)O,inactive
4,NS(=O)(=O)c1cccc2c1c([N+](=O)[O-])cc1nc(O)c(O)nc12,inactive
5,COC1(C2=NCCN2)COc2ccccc2O1 (stereo not given),inactive
6,O=c1c2ccccc2nc2n1CCc1c-2[nH]c2ccccc12,13.3 µM (active)
7,N=c1c[n+](N2CCOCC2)[n-]o1,inactive
8,O=C1c2c(O)cc(O)cc2OC(c2ccc(O)c(O)c2)C1O (stereo not given),inactive
9,COc1cc(CNC(=O)CCCCCCC(C)C)ccc1O,inactive
10,CC(=O)O[C@H]1CC2(C)[C@@H](C[C@@H](O)[C@H]3[C@@]4(C)CC[C@@H](O)[C@@H](C)[C@@H]4CC[C@@]32C)C1=C(CCC=C(C)C)C(=O)O (stereo not given in full),inactive
11,NC(=O)c1cc[n+](CC2=C(C(=O)O)N3C(=O)[C@@H](NC(=O)[C@@H](c4ccccc4)S(=O)(=O)[O-])[C@H]3SC2)cc1,inactive
12,C[C@@H](c1ncncc1F)[C@](O)(Cn1cncn1)c1ccc(F)cc1F,inactive
13,CN[C@H](CC(C)C)C(=O)N[C@H]1C(=O)N[C@@H](CC(N)=O)C(=O)N[C@H]2C(=O)N[C@H]3C(=O)N[C@H](C(=O)N[C@H](C(=O)O)c4cc(O)cc(O)c4-c4cc3ccc4O)[C@H](O)c3ccc(c(Cl)c3)Oc3cc2cc(c3O[C@@H]2O[C@H](CO)[C@@H](O)[C@H](O)[C@H]2O[C@H]2C[C@](C)(N)[C@H](O)[C@H](C)O2)Oc2ccc(cc2Cl)[C@H]1O,inactive
14,O=S(=O)(c1cccc2c(Cl)cccc12)N1CCCNCC1,inactive
15,S=c1[nH]c(-c2ccccc2)cn1-c1ccccc1,inactive
16,COc1ccc(NC(=O)c2ccc(-c3ccc(-c4noc(C)n4)cc3C)cc2)cc1N1CCN(C)CC1,inactive
17,COc1ccc(/C=C/C(=O)Nc2ccccc2C(=O)O)cc1OC,inactive
18,COC(=O)C(N)Cc1ccc(Cl)cc1 (stereo not given),inactive
19,CSc1ccccc1N1CCN(CCCCCC(=O)NC2CCCc3ccccc32)CC1 (stereo not given),inactive
20,O=S(=O)(c1cccc2c(I)cccc12)N1CCCNCC1,inactive
